According to PubChem BioAssay:

Assay: blockers of polyQ-driven CASP3 activation – cell-based (AID 1583)
Details: polyglutamine-induced caspase-3 activation, cell assay; stronger effect = higher value; concentration not given here

Row | SMILES | inhibition [%]
1 | C1CCN2C[C@@H]3CC(CN4CCCC[C@@H]34)[C@H]2C1 | 16.2
2 | CC(Oc1ccccc1)C(=O)NC1C(=O)N2C(C(=O)O)C(C)(C)S[C@H]12 (stereo partly specified) | 11.5
3 | CC(NC(=O)C(NC(=O)OCc1ccccc1)C(C)C)C(=O)NC(CC(=O)O)C(=O)OC(F)F (stereo unspecified) | 59.7
4 | CC[C@@H](C(=O)C(C)[C@@H](O)[C@H](C)CCc1ccc(C)c(O)c1C(=O)O)C1OC(CC)(C2CC[C@](O)(CC)[C@H](C)O2)C[C@@H]1C (stereo partly specified) | 75.5
5 | C[C@]12CCC3c4ccc(OC(=O)CCC(=O)O)cc4CCC3C1CCC2=O (stereo partly specified) | 21.8
6 | CCC[C@@H]1C[C@@H](C(=O)NC(C(C)Cl)C2O[C@H](SC)[C@H](O)[C@@H](O)[C@H]2O)N(C)C1 (stereo partly specified) | 0.38
7 | CC[C@@]1(O)C[C@H](OC2CC(N(C)C)C(OC3CC(O)C(OC4CCC(=O)C(C)O4)C(C)O3)C(C)O2)c2c(cc3c(c2O)C(=O)c2c(O)cccc2C3=O)[C@H]1C(=O)OC (stereo partly specified) | -23.8
8 | O=c1c(O)cc2c(O)oc3c(=O)c(O)cc4c3c2c1CC=4O | -1.16
9 | CC(=O)N[C@@H](Cc1c[nH]c2ccccc12)C(N)=O | 11.7
10 | C=C1C(=O)OC2C1CCC1(C)CCC=C(C)C21 (stereo unspecified) | 56
11 | O=c1cc(-c2ccccc2)oc2cc(O)c(O)cc12 | 18.9
12 | CCCCC(=O)OC1(C(=O)CO)C(C)CC2C3CCC4=CC(=O)C=CC4(C)[C@@]3(F)[C@@H](O)CC21C (stereo partly specified) | 9.05
13 | CN[C@@H]1[C@H](O)[C@H](NC)[C@H]2O[C@@]3(O)C(=O)C[C@@H](C)O[C@H]3OC2[C@H]1O (stereo partly specified) | 1.15

Assay: yeast 75Q aggregation reduction – 75Q-TubU reporter (AID 1593)
Details: Yeast 75Q polyglutamine aggregation reporter

Row | SMILES | score
14 | C1CCN2C[C@@H]3CC(CN4CCCC[C@@H]34)[C@H]2C1 | 1.32
15 | CC(Oc1ccccc1)C(=O)NC1C(=O)N2C(C(=O)O)C(C)(C)S[C@H]12 (stereo partly specified) | 1.28
16 | CC(NC(=O)C(NC(=O)OCc1ccccc1)C(C)C)C(=O)NC(CC(=O)O)C(=O)OC(F)F (stereo unspecified) | 1.09
17 | CC[C@@H](C(=O)C(C)[C@@H](O)[C@H](C)CCc1ccc(C)c(O)c1C(=O)O)C1OC(CC)(C2CC[C@](O)(CC)[C@H](C)O2)C[C@@H]1C (stereo partly specified) | 1
18 | C[C@]12CCC3c4ccc(OC(=O)CCC(=O)O)cc4CCC3C1CCC2=O (stereo partly specified) | 1.66
19 | CCC[C@@H]1C[C@@H](C(=O)NC(C(C)Cl)C2O[C@H](SC)[C@H](O)[C@@H](O)[C@H]2O)N(C)C1 (stereo partly specified) | 1.1
20 | CC[C@@]1(O)C[C@H](OC2CC(N(C)C)C(OC3CC(O)C(OC4CCC(=O)C(C)O4)C(C)O3)C(C)O2)c2c(cc3c(c2O)C(=O)c2c(O)cccc2C3=O)[C@H]1C(=O)OC (stereo partly specified) | 0.51
21 | O=c1c(O)cc2c(O)oc3c(=O)c(O)cc4c3c2c1CC=4O | -1.91
22 | CC(=O)N[C@@H](Cc1c[nH]c2ccccc12)C(N)=O | 1.31
23 | C=C1C(=O)OC2C1CCC1(C)CCC=C(C)C21 (stereo unspecified) | 0.7
24 | O=c1cc(-c2ccccc2)oc2cc(O)c(O)cc12 | 1.42
25 | CCCCC(=O)OC1(C(=O)CO)C(C)CC2C3CCC4=CC(=O)C=CC4(C)[C@@]3(F)[C@@H](O)CC21C (stereo partly specified) | -0.8
26 | CN[C@@H]1[C@H](O)[C@H](NC)[C@H]2O[C@@]3(O)C(=O)C[C@@H](C)O[C@H]3OC2[C@H]1O (stereo partly specified) | 1.13
